Measurements reported in the supplement of paper PMC11732987, “Enantioselective OTUD7B fragment discovery through chemoproteomics screening and high-throughput optimisation” (Communications Chemistry, 2025).
Values without a mark were called inactive.

Sequence of UniProt Q92905 (Q92905 whole entry, looked up): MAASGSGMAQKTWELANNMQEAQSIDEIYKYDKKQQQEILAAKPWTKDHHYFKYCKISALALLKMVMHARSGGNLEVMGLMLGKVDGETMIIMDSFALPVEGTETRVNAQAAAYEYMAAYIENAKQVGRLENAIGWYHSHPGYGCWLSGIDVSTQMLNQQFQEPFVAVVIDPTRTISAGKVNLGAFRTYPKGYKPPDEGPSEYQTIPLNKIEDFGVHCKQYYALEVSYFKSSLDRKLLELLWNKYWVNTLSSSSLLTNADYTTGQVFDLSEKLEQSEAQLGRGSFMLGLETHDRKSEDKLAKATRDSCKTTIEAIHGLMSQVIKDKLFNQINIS
Sequence of UniProt Q9P275 (Q9P275 whole entry): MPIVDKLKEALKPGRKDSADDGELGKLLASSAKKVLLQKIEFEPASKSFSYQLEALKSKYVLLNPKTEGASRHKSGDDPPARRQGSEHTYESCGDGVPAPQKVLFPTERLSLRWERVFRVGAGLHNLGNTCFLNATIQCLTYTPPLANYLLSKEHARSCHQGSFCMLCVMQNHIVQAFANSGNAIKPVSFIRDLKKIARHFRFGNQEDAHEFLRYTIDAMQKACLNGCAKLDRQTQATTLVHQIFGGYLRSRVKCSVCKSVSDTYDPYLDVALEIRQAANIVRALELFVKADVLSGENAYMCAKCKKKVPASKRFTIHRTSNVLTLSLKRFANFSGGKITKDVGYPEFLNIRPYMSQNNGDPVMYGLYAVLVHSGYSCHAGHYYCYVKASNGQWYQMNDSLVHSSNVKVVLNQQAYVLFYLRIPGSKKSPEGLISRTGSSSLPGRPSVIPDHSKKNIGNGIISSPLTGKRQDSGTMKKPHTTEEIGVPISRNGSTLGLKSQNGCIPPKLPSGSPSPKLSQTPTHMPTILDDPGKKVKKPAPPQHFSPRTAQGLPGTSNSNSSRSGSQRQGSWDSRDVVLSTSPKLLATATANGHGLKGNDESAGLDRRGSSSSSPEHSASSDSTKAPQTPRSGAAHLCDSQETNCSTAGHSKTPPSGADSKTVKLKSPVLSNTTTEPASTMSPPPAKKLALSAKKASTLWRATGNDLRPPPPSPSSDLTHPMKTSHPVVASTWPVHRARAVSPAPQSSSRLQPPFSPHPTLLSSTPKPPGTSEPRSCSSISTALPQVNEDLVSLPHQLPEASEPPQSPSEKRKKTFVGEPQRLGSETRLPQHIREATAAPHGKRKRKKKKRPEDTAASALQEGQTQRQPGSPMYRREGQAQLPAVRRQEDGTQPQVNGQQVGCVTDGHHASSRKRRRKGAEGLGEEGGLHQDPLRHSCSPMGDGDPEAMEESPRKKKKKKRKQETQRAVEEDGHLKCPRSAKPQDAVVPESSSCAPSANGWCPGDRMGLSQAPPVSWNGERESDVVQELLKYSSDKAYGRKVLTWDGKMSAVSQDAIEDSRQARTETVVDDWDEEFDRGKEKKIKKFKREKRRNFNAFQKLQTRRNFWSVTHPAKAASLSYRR
Sequence of UniProt Q8TE49 (Q8TE49 whole entry): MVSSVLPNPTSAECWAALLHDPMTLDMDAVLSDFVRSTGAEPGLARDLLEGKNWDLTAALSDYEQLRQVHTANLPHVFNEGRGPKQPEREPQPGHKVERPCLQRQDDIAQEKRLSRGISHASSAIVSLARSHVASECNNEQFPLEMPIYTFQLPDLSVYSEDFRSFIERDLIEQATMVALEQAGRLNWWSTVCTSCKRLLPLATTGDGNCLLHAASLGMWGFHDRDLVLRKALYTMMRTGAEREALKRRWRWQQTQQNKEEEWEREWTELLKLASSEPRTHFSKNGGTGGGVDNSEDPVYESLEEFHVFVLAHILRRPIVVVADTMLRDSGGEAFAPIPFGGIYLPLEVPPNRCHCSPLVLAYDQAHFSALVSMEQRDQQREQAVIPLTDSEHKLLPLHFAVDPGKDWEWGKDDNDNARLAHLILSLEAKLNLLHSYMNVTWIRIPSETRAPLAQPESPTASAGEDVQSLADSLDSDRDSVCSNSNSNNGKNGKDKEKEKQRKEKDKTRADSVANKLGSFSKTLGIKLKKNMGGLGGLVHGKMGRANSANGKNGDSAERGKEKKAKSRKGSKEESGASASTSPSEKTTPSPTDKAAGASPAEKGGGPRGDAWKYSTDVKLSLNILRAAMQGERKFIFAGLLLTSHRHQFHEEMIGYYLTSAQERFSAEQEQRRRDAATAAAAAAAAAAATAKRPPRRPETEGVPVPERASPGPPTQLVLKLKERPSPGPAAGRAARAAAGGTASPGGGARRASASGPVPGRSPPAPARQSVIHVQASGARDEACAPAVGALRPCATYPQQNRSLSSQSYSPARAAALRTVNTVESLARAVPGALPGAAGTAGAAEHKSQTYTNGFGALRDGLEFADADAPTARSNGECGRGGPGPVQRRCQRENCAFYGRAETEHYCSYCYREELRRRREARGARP
Sequence of UniProt P62068 (P62068 whole entry): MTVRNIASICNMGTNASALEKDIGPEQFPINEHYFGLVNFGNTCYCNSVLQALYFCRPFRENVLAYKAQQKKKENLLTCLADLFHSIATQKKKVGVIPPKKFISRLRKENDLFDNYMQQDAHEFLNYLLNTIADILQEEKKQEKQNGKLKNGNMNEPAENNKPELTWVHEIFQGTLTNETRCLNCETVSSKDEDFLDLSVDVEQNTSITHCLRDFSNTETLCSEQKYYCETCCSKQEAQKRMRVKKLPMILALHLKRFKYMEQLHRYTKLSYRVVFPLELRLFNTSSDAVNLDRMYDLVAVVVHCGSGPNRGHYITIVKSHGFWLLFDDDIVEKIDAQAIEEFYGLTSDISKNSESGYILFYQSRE
Sequence of UniProt Q9UGI0 (Q9UGI0 whole entry): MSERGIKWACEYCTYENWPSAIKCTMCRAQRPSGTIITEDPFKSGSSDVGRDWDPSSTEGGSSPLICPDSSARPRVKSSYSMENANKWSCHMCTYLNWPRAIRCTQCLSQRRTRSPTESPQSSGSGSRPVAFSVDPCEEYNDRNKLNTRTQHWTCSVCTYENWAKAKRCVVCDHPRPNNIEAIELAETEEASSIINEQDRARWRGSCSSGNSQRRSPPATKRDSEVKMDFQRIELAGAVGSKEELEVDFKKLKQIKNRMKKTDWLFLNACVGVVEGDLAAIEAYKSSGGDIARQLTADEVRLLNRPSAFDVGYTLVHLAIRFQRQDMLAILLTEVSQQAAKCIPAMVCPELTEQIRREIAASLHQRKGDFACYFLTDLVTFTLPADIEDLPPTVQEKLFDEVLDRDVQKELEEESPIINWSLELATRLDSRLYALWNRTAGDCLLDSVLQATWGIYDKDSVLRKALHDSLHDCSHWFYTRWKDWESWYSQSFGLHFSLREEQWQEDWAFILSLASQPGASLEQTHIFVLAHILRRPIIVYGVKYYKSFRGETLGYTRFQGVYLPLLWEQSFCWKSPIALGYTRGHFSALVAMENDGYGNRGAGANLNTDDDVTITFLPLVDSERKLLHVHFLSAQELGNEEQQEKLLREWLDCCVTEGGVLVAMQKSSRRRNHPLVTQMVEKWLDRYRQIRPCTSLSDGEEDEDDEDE
Sequence of UniProt Q9UHP3 (Q9UHP3 whole entry): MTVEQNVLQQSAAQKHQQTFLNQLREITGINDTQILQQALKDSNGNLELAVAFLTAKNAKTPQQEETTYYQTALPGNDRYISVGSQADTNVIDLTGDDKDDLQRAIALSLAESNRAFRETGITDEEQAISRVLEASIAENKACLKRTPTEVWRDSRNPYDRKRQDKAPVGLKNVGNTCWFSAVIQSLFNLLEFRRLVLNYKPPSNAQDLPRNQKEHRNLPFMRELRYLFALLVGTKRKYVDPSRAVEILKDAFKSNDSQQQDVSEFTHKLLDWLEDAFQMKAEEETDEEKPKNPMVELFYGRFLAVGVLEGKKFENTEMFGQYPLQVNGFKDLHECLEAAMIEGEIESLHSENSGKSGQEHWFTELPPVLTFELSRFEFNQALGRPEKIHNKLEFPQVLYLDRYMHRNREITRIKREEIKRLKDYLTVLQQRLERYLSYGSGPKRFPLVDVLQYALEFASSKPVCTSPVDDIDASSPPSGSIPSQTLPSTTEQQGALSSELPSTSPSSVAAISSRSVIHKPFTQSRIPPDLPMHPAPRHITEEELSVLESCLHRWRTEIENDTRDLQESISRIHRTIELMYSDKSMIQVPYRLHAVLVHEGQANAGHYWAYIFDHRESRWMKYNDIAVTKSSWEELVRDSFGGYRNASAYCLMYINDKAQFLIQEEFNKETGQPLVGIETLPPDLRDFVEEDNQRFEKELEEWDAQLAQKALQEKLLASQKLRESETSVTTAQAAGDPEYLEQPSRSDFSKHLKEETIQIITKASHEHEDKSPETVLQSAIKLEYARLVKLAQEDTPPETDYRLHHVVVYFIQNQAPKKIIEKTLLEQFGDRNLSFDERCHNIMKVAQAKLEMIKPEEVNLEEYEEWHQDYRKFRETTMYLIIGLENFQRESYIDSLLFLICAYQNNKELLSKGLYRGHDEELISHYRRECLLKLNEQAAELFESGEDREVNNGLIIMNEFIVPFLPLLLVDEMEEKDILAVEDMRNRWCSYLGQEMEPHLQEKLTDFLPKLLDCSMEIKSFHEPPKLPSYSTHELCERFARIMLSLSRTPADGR
Sequence of UniProt Q9NUU6 (Q9NUU6 whole entry): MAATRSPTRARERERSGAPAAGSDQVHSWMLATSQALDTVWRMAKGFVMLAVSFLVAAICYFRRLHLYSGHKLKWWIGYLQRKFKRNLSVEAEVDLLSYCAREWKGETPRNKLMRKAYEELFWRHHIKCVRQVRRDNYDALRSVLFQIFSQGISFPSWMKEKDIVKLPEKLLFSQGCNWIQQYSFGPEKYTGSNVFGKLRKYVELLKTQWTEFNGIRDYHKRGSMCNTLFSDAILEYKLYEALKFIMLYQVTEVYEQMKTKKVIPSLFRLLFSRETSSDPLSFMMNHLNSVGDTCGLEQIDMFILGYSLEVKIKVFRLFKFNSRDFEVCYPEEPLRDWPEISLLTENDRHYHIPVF

What follows are targets tested with ClCC(=O)NC1(CCCC1)C#N (assay: log2 ratio of Biotin-Ahx-Ub-VS probe labelling (compound/DMSO); higher = less target engagement, active = hit call of the paper (q ≤ 0.05, log2 ratio ≤ -1)). Conditions: compound concentration: 50uM; treatment time: 3 h.
Procedure: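 Round 2 competitive ABPP in HEK293T lysate. Compounds were tested at 50 and 200 µM for 3 h, followed by Biotin-Ahx-Ub-VS enrichment and diaPASEF LC-MS/MS. Values are the average log2 ratio (compound/DMSO) from an unpaired t-test (n=3 treated, n=26 DMSO).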
For USP9X (UniProt Q93008), the “log2 ratio of Biotin-Ahx-Ub-VS probe labelling” value (shortened to “log2 ratio”) was -0.227. In the case of EIF3F (UniProt O00303), the “log2 ratio” value is reported as 0.000219. For USP36 (UniProt Q9P275), the “log2 ratio” value was -0.292. With USP25 (UniProt Q9UHP3) the “log2 ratio” value was -0.312. ALG13 (UniProt Q9NP73) was tested, and the “log2 ratio” value was -0.154. USP10 (UniProt Q14694) was tested, and the “log2 ratio” value was -0.0318. In the case of UniProt Q9P2H5, the “log2 ratio” value is reported as -0.223. OTUD7B (UniProt Q6GQQ9) was tested, and the “log2 ratio” value was -1.16 (active). UniProt Q5T2D3 was tested, and the “log2 ratio” value was -0.0676. For UniProt Q70EL2, the “log2 ratio” value was -0.267. VCPIP1 (UniProt Q96JH7) was tested, and the “log2 ratio” value was -0.312. USP54 (UniProt Q70EL1) was tested, and the “log2 ratio” value was -0.959. In the case of FAM105A (UniProt Q9NUU6), the “log2 ratio” value is reported as -0.0646. With USP22 (UniProt Q9UPT9) the “log2 ratio” value was 0.0772. UniProt Q9UGI0 was tested, and the “log2 ratio” value was -0.46. USP46 (UniProt P62068) was tested, and the “log2 ratio” value was -0.274. USP8 (UniProt P40818) was tested, and the “log2 ratio” value was -0.191. USP24 (UniProt Q9UPU5) was tested, and the “log2 ratio” value was -0.0634. With UniProt Q8TE49 the “log2 ratio” value was -0.765. COPS5 (UniProt Q92905) was tested, and the “log2 ratio” value was 0.531.

Same assay, conditions: compound concentration: 200uM; treatment time: 3 h
USP9X (UniProt Q93008) was tested, and the “log2 ratio” value was -0.123. In the case of EIF3F (UniProt O00303), the “log2 ratio” value is reported as 0.192. With USP36 (UniProt Q9P275) the “log2 ratio” value was -0.22. For USP25 (UniProt Q9UHP3), the “log2 ratio” value was -1.01 (active). With ALG13 (UniProt Q9NP73) the “log2 ratio” value was 0.381. In the case of USP10 (UniProt Q14694), the “log2 ratio” value is reported as -0.0398. UniProt Q9P2H5 was tested, and the “log2 ratio” value was -0.102. For OTUD7B (UniProt Q6GQQ9), the “log2 ratio” value was -3.09 (active). With UniProt Q5T2D3 the “log2 ratio” value was -0.0477. For UniProt Q70EL2, the “log2 ratio” value was 0.248. With VCPIP1 (UniProt Q96JH7) the “log2 ratio” value was -0.217. USP54 (UniProt Q70EL1) was tested, and the “log2 ratio” value was -2.5 (active). In the case of FAM105A (UniProt Q9NUU6), the “log2 ratio” value is reported as 0.0452. With USP22 (UniProt Q9UPT9) the “log2 ratio” value was -0.266. With UniProt Q9UGI0 the “log2 ratio” value was 0.243. In the case of USP46 (UniProt P62068), the “log2 ratio” value is reported as -0.249. USP8 (UniProt P40818) was tested, and the “log2 ratio” value was -0.0614. For USP24 (UniProt Q9UPU5), the “log2 ratio” value was -0.175. UniProt Q8TE49 was tested, and the “log2 ratio” value was -1.08 (active). For COPS5 (UniProt Q92905), the “log2 ratio” value was 0.0873.
